Bioassay records: PubChem BioAssay, National Center for Advancing Translational Sciences (NCATS)
Shown is part of a subset that was picked to be rich in hits.
IMPase inh: qHTS Assay for Identifying the Cell-Membrane Permeable IMPase Inhibitors. Inositol monophosphatase 1 (Rattus norvegicus), P97697. 120,000 tested, under 10 active. inhibition (IP1 accumulation), % at 46.1 µM. CHO-M1 cells, IP1 accumulation, HTRF TR-FRET ratio; active = well fitted curve in the direction sought with a large enough effect in the signal ratio, not every such curve was filed as active; inconclusive = small, poorly fitted or top-dose-only effect, or a change in a side signal; inactive = no such curve, though single readings can be large or run the other way; the % refers to the signal ratio;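 note: cells stimulated with carbachol in lithium chloride buffer; plate controls were DMSO basal wells for no effect and reference inhibitor wells for full effect; higher means more IMPase inhibition seen as more IP1 and lower FRET ratio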
Target sequence (P97697 whole entry, looked up): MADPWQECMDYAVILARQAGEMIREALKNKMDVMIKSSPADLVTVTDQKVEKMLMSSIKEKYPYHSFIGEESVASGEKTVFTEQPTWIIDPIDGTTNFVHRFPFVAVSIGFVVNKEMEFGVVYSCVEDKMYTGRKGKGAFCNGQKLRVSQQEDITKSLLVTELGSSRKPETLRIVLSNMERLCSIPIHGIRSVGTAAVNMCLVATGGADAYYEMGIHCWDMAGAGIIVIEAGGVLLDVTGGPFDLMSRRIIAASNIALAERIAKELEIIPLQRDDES
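Seeded CHO-M1 cells were dosed with compound at up to 46 uM, stimulated with carbachol for 30 min, then lysed in IP-One detection reagents. Higher IP1 lowers the TR-FRET signal.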
LMNA splice mod: qHTS Assay for Modulators of Lamin A Splicing | HeLa LMNA splicing GFP/RFP minigene ratio, 48 h | Potency, µM (top dose mostly 46.1 µM), without a hit: top-dose ratio change, negative = inhibition, hits mostly inhibitors | 0.01% of 200,000 active | AID 1487, 2009; active = well fitted inhibition curve with a large enough effect in the signal ratio, with a control signal flat, not every such curve was filed as active; inconclusive = small, poorly fitted or top-dose-only effect, or effect the other way, or a change in a side signal; the % refers to the signal ratio; note: potency is the fitted concentration of half-maximal effect
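S3 HeLa cells stably expressing lamin A-EGFP splicing minigene plus DsRed2, 600 cells/well, 48 h compound exposure at 37C. Laser-scanning cytometry; analysed as GFP (500-530 nm)/RFP (575-640 nm) total intensity ratio; 0.5% DMSO vehicle.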
IMPase Li cell: qHTS Assay for Identifying the Cell-Membrane Permeable IMPase Inhibitors: Potentiation with Lithium. CHO-M1 cells, IP1 TR-FRET (IP-One), carbachol + lithium. Potency, µM (series often up to 59.4 µM), for inactives: top-dose activity, negative = IMPase inhibition, actives largely listed as inhibitors. 0.35% of 210,000 active; active = well fitted inhibition curve with a large enough effect; inconclusive = small, poorly fitted or top-dose-only effect; inactive = no such curve, though single readings can be large or run the other way;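 note: IP1 builds up when IMPase is blocked and the TR-FRET signal falls; potency is the fitted concentration of half-maximal effect; plate controls were basal vehicle for no effect and high inhibitor control for full effect; nearly all actives have a fitted effect of over 50% in size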
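Steps: plate 2000 CHO-M1 cells per well and culture 16–30 h; add compound and lithium; incubate 30 min, 37C; add d2-IP1 tracer and Eu cryptate anti-IP1 antibody in lysis buffer; read after 10 min at room temperature.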
Active calls of the source: *; ? = inconclusive; / = no result given; [ ] = remark or other dose. Unless noted, % is set by controls: 0 for no effect and ±100 for the full control effect.

SMILES	IMPase inh	LMNA splice mod	IMPase Li cell
Cc1cc(SC(C)C(=O)O)nc2ccccc12 (stereo not drawn)	/	-3%[46 µM]	?
Nc1nc(=O)n(C2OC(CO)C(O)C2O)cc1Cl (stereo not drawn)	/	?	1%
Cc1cc(C)n2nc(SCN3C(=O)c4ccccc4C3=O)nc2n1	-1	26%	13µM*
NNC(=O)[C@@H](O)[C@H](O)[C@H](O)CO	/	/	5%
Cc1ccc(-n2c(=O)c(C#N)cc3c(=O)n4cccc(C)c4nc32)cc1	3	-3%	10µM*
C=C(C#N)C(=O)OCC	/	/	26%
O=C(O)[C@@H]1[C@@H](C(=O)NCc2ccccn2)[C@@H]2C=C[C@@H]1O2	/	/	0%
Cc1cccc(Cl)c1NC[C@H](O)CN1CCN(C)CC1	/	/	1%
Cn1cc(Cl)c(-c2n[nH]c(=S)n2-c2ccccc2)n1	/	?	11µM*
O=C(C1=C(O)C(=O)N(CCN2CCOCC2)C1c1cccnc1)c1cc2ccccc2o1 (stereo not drawn)	-28	-6%	10µM*
CCCCn1c(=S)[nH]c2c(oc3ccc(Cl)cc32)c1=O	-23	-4%	10µM*
CC(=O)[C@]1(O)CCC2C3CC(C)C4=CC(=O)C=CC4(C)[C@@]3(F)C(O)C[C@]21C (stereo partly drawn)	/	/	2%
COc1ccc(OCC(=O)Nc2cc(-c3nn4c(C)nnc4s3)ccc2C)cc1	4	15%	-19%[38.3 µM]
NC=O	/	/	-6%
O=C(Nc1nnc(-c2ccccc2F)s1)Nc1ccccc1F	/	/	10µM*
Cc1cccc(-n2c3nc(=O)[nH]c(=O)c-3cc3cc([N+](=O)[O-])ccc32)c1	/	?	11%
C[N@@+]1(Cc2ccc(Cl)c(Cl)c2)CCC[C@@H]1c1ccc[n+](Cc2ccc(Cl)c(Cl)c2)c1	/	/	19%
COc1ccc(Oc2nccc(-c3ccccc3)c2C#N)cc1	3	-13%	18%[38.3 µM]
COC(=O)c1ccc(C2C(C(=O)c3cc4ccccc4o3)=C(O)C(=O)N2CCCN(C)C)cc1 (stereo not drawn)	-28	-2%	?
CC(C)c1ccc(-c2c(C#N)c(N)nc(SCC(=O)N3CCCCCC3)c2C#N)cc1	?	21%	?
COC(=O)C1=C(C)NC(C)=C(C(=O)OCCN(C)Cc2ccccc2)[C@@H]1c1cccc([N+](=O)[O-])c1	17	/	/
COC(=O)[C@@H](c1ccccc1Cl)N1CCc2sccc2C1	/	/	16%
CCCCC#Cc1nc(N)c2ncn([C@@H]3O[C@H](C(=O)NCC)[C@@H](O)[C@H]3O)c2n1	/	2%	5%
Cc1ccc(-c2nn(CC(=O)Nc3ccc4c(c3)nc3n4CCOC3)c(=O)c3ccccc23)cc1	-1	3%	10µM*
CCOC(=O)c1c(-c2cccs2)csc1NC(=O)CCCC(=O)O	?	10%[0.0737 µM]	10µM*
SMILES	IMPase inh	LMNA splice mod	IMPase Li cell
COC(=O)c1ccc(C(NC(=O)OCc2ccccc2)/C(=C/[C@@H](C)C(=O)N[C@@H](CO)Cc2ccccc2)c2cccnc2)cc1 (stereo partly drawn)	/	/	-1%
O=C(O)C(Cl)(c1ccccc1)c1ccccc1	/	/	3%
O=C(C1=C(O)C(=O)N(CC2CCCO2)C1c1cccnc1)c1ccco1 (stereo not drawn)	?	-1%	13µM*
Cc1ccc(-n2c(-c3nn(C)cc3Cl)n[nH]c2=S)cc1	/	0%	-8%
CC(=O)c1ccc(NC(=O)c2ccccc2Sc2ncnc3sc(C)c(C)c23)cc1	/	7%	12%
COc1cc2c(cc1OC)C(COc1ccccc1OC)N(C(=O)COc1ccc(Cl)cc1)CC2 (stereo not drawn)	/	-22%[46 µM]	/
